CYP2C9 inhib = inhibitors of human CYP2C9. CYP2C9 Supersomes, luciferin-H conversion, luminescence. inhibition, % at 5 µM. 20% of 96,000 active;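 active = blocking of liver enzyme CYP2C9 beyond about 50% at 5 µM, limit read from the data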
Target sequence (P11712 whole entry, looked up): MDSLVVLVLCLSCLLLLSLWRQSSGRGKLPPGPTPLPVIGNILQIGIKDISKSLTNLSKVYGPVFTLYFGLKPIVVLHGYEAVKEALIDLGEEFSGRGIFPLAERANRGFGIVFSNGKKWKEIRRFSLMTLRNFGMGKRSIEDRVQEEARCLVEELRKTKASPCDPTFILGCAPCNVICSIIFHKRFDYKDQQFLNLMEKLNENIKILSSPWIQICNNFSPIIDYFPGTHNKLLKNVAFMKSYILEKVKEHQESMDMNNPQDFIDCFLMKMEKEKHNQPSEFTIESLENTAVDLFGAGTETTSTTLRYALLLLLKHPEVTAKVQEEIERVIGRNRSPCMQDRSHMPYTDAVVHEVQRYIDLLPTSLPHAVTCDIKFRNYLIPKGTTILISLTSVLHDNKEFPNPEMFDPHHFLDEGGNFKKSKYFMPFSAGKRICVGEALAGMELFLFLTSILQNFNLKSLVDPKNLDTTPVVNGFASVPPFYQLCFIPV
CYP2C19 inh = human CYP2C19 inhibition. P33261. CYP2C19 Supersomes, luciferin-H EGE luminescence, 30 min. inhibition, % at 5 µM. 21% of 96,000 active;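 active = CYP2C19 inhibition above a set limit at 5 µM in the primary screen, cut at about 50% in these data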;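 note: plate controls were negative control wells for no effect and 2.5 mM tranylcypromine positive control for full effect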
PostGolgi ctrl = yeast control strain growth, post-Golgi counter-screen | 5% of 98,000 active | efflux-deficient yeast background strain, growth absorbance A615, 16 h | inhibition, % at 10 µM | AID 738
CYP2C9 act = activators of human CYP2C9; P11712; recombinant CYP2C9, luciferin-H conversion, luminescence; stronger effect = higher value; factor 1 = untreated enzyme, 0 = blocked; activation factor at 5 µM; 1.4% of 96,000 active;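 active = activation factor of 2 or more for CYP2C9 at a 5 µM dose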;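 note: 0 = sulfaphenazole-blocked wells and 1 = vehicle-only wells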
PostGolgi yeast = growth inhibition of a yeast mutant, post-Golgi transport screen; AID 739; post-Golgi transport phenotypic cell assay; 0.9% of 98,000 active; inhibition, % at 10 µM;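 note: yeast cells grown in 1536-well plates; yeast grown about 18 h at 30C before absorbance read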
CYP2C19 activ = increases human CYP2C19 enzyme activity; 96,000 tested, under 10 active; activation factor at 5 µM; recombinant CYP2C19, luciferin-H EGE luminescence; stronger effect = higher value; 0 = fully inhibited enzyme, 1 = untreated enzyme; P33261;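 active = activation factor of at least 2 at 5 µM in the primary screen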;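 note: 0 = wells with 2.5 mM tranylcypromine and 1 = vehicle-only wells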
Numbers without * were called inactive; . = no result shown. The list is not random: actives were taken first. Their share in the collection is about 32%. Cut-off read from the data, not from the text of the source, unless noted: active = inhibition above about 30%; inactive = the rest.

SMILES	CYP2C9 inhib	CYP2C19 inh	PostGolgi ctrl	CYP2C9 act	PostGolgi yeast	CYP2C19 activ
Cc1nc2sc(C(c3cccc(F)c3)N3CCCC(C)C3)c(O)n2n1 (stereo not given)	-21	12	1	1.2	3	0.9
C/C(CC(=O)Nc1ccc(Cl)c(Cl)c1)=N\NC(N)=S	29	72*	-4	0.7	-4	0.3
C=CCc1cccc2cc(C(=O)NCc3cccnc3)c(=O)oc12	13	70*	2	0.9	-21	0.3
COc1ccc(-c2nc(SC)n(C)c(=O)c2C#N)cc1OC	95*	24	2	0.1	17	0.8
CS(=O)(=O)NCCSCc1c(Cl)cccc1Cl	63*	26	4	0.4	2	0.7
Cc1ccc(-c2nc(N/N=C/c3cccc([N+](=O)[O-])c3)c3ccccc3n2)cc1	.	.	15	.	-1	.
COc1ccc(C(=O)Cc2cc(OC)c(OC)cc2[N+](=O)[O-])c(OC)c1	-38	14	0	1.4	6	0.9
CCCN1C(=O)N(C)C(N(O)C(=O)NC)C1(C)C (stereo not given)	4	8	6	1	-4	0.9
O=C(c1ccc(S(=O)(=O)N2CCOCC2)cc1)N1CCN=C1SCc1cccnc1	9	7	1	0.9	-5	0.9
COc1ccc(OC)c(S(=O)(=O)N2CCN(C34CC5CC(CC(C5)C3)C4)CC2)c1	-24	16	3	1.2	0	0.8
C/C(Nc1cccc(F)c1)=C(/C#N)C(N)=O	68*	28	18	0.3	2	0.7
CCN(CC)S(=O)(=O)c1cccc(C(=O)NCC2CCCO2)c1 (stereo not given)	-3	-11	3	1	-11	1.1
Cc1cc2c(cc(C(=O)NCc3cccnc3)n2Cc2ccc(Cl)cc2)o1	91*	91*	23	0.1	1	0.1
COC(=O)CNC(=O)C1CCCN1C(=O)OC(C)(C)C (stereo not given)	-18	-12	-1	1.2	0	1.1
CC(C)CCn1c(SCC(=O)c2ccccc2)nc2c1c(=O)[nH]c(=O)n2C	73*	19	19	0.3	-5	0.8
Cc1ccc(-n2ncc(C#N)c2/N=C/N2CCCCCC2)cc1	91*	97*	15	0.1	-1	0
CCC(C)Cn1c(C)nc2ccccc21 (stereo not given)	26	52*	0	0.7	1	0.5
CC1CN(C2CCN(S(=O)(=O)c3ccc4ccccc4c3)CC2)CC(C)O1 (stereo not given)	-61	11	38*	1.6	83*	0.9
Cc1nn(C)c(C)c1NC(=O)CN1CCC(O)(c2ccc3c(c2)OCO3)CC1	-7	-7	-3	1.1	0	1.1
O=C(Nc1ccc2c(c1)OCO2)C1CCN(C(=O)c2cccs2)CC1	39	15	11	0.6	1	0.9
Cc1onc(-c2ccccc2)c1C(=O)NC(C)C1CCCO1 (stereo not given)	4	3	25	1	-24	1
OC(c1ccccc1)c1nc2ccccc2s1 (stereo not given)	-11	65*	9	1.1	3	0.3
CCOc1cc(C(c2c(C)[nH][nH]c2=O)c2c(C)[nH][nH]c2=O)ccc1OCc1ccc([N+](=O)[O-])cc1	34	60*	9	0.7	-7	0.4
COc1ccc(C(=O)NCc2ccc(C)cc2)cc1S(=O)(=O)N1CCCc2ccccc21	74*	67*	23	0.3	4	0.3
Cc1nn(C(C)C(=O)NNC(=S)Nc2ccc(Cl)cc2)c(C)c1[N+](=O)[O-] (stereo not given)	64*	0	-3	0.4	-2	1
SMILES	CYP2C9 inhib	CYP2C19 inh	PostGolgi ctrl	CYP2C9 act	PostGolgi yeast	CYP2C19 activ
C=CCn1c(NC(C)c2cc(Cl)ccc2O)nc2ccccc21 (stereo not given)	46	68*	32*	0.5	-5	0.3
CCOC(=O)c1ccc(NC(=O)COc2ccc(S(=O)(=O)NC(C)C)cc2)cc1	13	24	-6	0.9	-7	0.8
CCC(C)(C)n1nnnc1C(c1cc2ccc(OC)cc2[nH]c1=O)N1CCCCC1 (stereo not given)	19	-2	2	0.8	-4	1
O=C(NC(=S)NNC(=O)c1cccs1)c1ccc(Br)o1	46	-4	3	0.5	2	1
COc1cc(OC)cc(C(=O)N2CCN=C2SCc2cccnc2)c1	90*	100*	-1	0.1	4	0
O=C(NCc1ccncc1)c1nnc(Cc2c(F)cccc2Cl)o1	83*	80*	31*	0.2	3	0.2
CC(C)(C)c1nn(-c2ccccc2)c2[nH]c(=O)c(CNc3ccc4c(c3)OCCO4)cc12	8	6	11	0.9	-4	0.9
N#Cc1nc(-c2ccco2)oc1N1CCc2ccccc2C1	86*	68*	9	0.1	6	0.3
Cc1ccc(N2CCN(C(=O)CCc3nc4ccccc4[nH]3)CC2)c(C)c1	72*	84*	11	0.3	-2	0.2
CCNC(=O)n1nccc1C(C)Oc1ccc(Cl)cc1 (stereo not given)	71*	88*	7	0.3	3	0.1
c1ccc(C(Cc2nc(-c3ccncc3)no2)c2ccccc2)cc1	90*	98*	35*	0.1	-5	0
Cc1cc(=O)oc2cc(Oc3ncccn3)ccc12	7	17	27	0.9	-8	0.8
COC(=O)c1c(NS(=O)(=O)c2cccs2)sc2c1CCCC2	-28	-2	11	1.3	-11	1
COc1ccc(N2CCN(CCCNC(=O)CN3CCN(Cc4ccccc4C)C3=O)CC2)cc1	36	7	2	0.6	-3	0.9
O=C(Oc1ccc2c3c(c(=O)oc2c1)CCC3)c1ccco1	-59	7	-3	1.6	-4	0.9
CCN(CC)S(=O)(=O)c1ccc(Cl)c(C(=O)NCC2CCCO2)c1 (stereo not given)	-2	-4	10	1	2	1
CC(=O)NC(CCS(C)(=O)=O)C(=O)Nc1cccc(C)c1C (stereo not given)	-11	-3	-3	1.1	6	1
CC1(C(=O)O)CCC(C(=O)NC2CCCCCC2)C1(C)C (stereo not given)	-17	-21	7	1.2	5	1.2
O=C(NCCNC(=O)C1CC2CCC1C2)C1CC2CCC1C2 (stereo not given)	-8	0	4	1.1	0	1
OCC#CCSc1nnc(-c2ccccc2Br)o1	-16	31	5	1.2	7	0.7
O=C(NCc1ccc(F)cc1)C(Cc1ccccc1)NS(=O)(=O)c1cccs1 (stereo not given)	50*	89*	3	0.5	9	0.1
CCCn1nnnc1SCC(=O)N(C(C)C)C(C)C	-1	72*	-3	1	-1	0.3
CCCCN(CC)c1nc(-c2ccncc2)nc2ccccc12	94*	96*	63*	0.1	5	0
O=C(O)C1CCC(=O)N1Cc1ccccc1Cl (stereo not given)	11	4	30*	0.9	0	1
O=C(CCCSc1nnnn1-c1ccccc1)c1ccc(F)cc1	-60	59*	5	1.6	15	0.4
